Results taken from PubChem BioAssay (EPA / NIEHS).
Several values for one entry are separate records, joined by “and”; a condition that tells them apart may be missing. Identical values can stand only once. Results filed as inconclusive are left out. Some structures have more than one record in an assay (separate samples or runs), and their calls can disagree. Activity calls are given as the source filed them. How the source made its calls: active means hit-call score of the fitted dose curve at least 0.9, where 1 is the maximum; inconclusive means response in the unintended direction; inactive means score below 0.9.

biological target: Estrogen receptor (Homo sapiens) + Estrogen receptor beta (Homo sapiens) (UniProt P03372+Q92731); assay: OT_ER_ERaERb_1440: Odyssey Thera (OT) 24-hour HEK293T Protein-Complementation Assay for Estrogen Receptor-alpha/-beta Homodimer (AID 2283356);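 further: heteromer of ER alpha and ER beta binding domains; hits raise reporter fluorescence and both agonists and antagonists give an increase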
In short: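 HEK293T cells stably expressing a PCA pair of ERα LBD (aa 310-547) and ERβ LBD (aa 263-489) were dosed for 24 h. Fluorescence intensity increase versus DMSO vehicle was fitted as gain-of-signal.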

Sequence of Estrogen receptor (Homo sapiens) + Estrogen receptor beta (Homo sapiens) (P03372 whole entry, looked up, the tested form may be a part): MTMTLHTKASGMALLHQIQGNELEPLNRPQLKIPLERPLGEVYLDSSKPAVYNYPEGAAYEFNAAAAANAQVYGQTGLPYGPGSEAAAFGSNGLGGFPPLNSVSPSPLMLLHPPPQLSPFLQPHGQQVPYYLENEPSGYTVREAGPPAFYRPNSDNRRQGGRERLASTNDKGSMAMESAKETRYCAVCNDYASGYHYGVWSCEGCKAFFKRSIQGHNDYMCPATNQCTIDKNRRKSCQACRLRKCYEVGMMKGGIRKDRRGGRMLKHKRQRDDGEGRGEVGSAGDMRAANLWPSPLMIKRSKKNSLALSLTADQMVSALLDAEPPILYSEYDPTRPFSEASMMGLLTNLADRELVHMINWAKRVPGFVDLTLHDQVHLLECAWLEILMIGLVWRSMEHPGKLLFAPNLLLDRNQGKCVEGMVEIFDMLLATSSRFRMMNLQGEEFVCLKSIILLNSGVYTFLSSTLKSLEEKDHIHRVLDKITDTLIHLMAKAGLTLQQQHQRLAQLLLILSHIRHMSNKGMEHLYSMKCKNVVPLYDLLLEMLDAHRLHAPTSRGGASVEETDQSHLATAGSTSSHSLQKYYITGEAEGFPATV
Sequence of Estrogen receptor (Homo sapiens) + Estrogen receptor beta (Homo sapiens) (Q92731 whole entry, looked up, the tested form may be a part): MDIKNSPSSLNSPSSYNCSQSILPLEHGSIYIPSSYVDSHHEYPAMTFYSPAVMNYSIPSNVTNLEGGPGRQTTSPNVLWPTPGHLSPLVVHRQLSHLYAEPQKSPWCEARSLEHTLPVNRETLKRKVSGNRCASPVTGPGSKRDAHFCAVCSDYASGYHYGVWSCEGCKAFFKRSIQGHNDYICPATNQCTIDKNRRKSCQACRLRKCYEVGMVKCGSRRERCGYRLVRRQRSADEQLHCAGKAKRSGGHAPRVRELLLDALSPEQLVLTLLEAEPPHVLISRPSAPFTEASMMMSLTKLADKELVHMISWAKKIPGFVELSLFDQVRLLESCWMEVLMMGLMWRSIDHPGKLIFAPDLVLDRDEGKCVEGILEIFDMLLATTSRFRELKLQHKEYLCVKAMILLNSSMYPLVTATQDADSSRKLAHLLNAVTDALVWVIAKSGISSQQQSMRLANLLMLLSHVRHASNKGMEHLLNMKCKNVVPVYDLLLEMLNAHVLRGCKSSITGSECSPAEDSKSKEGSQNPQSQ

Row | SMILES | AC50 | outcome
1 | O=C1OC2(c3ccccc31)c1cc(Br)c(O)c(Br)c1Oc1c2cc(Br)c(O)c1Br | 53.7 µM (active) | 
2 | C=C(C)C(=O)OCCC(F)(F)C(F)(F)C(F)(F)C(F)(F)C(F)(F)C(F)(F)F |  | inactive
3 | CCCCC(CC)COC(=O)CCCCC(=O)OCc1ccccc1 (centres undefined) |  | inactive
4 | CCCCCCCCCCCCN1CCCC1=O |  | inactive
5 | O=C(O)c1ccccc1C(c1ccc(O)cc1)c1ccc(O)cc1 |  | inactive
6 | OCCC(F)(F)C(F)(F)C(F)(F)C(F)(F)C(F)(F)C(F)(F)C(F)(F)C(F)(F)F |  | inactive
7 | Cc1cc(CCN2CCN(c3nsc4ccccc34)CC2)cc2c1NC(=O)CC2(C)C |  | inactive
8 | CN1CCC[C@H]1c1cccnc1 |  | inactive
9 | COCC(C)OCC(C)O (centres undefined) |  | inactive
10 | CCCCC(CC)COC(=O)CCCCC(=O)OCC(CC)CCCC (centres undefined) |  | inactive
11 | NC(=O)N(O)[C@@H]1C=C[C@H](Oc2cccc(Oc3ccc(F)cc3)c2)C1 | 34.8 µM (active) | 
12 | CCc1nn(C2CCCCC2)c2cc(C3(C#N)CCC(C(=O)O)CC3)ccc12 (centres undefined) |  | inactive
13 | CN(C)C=O |  | inactive

biological target: Retinoic acid receptor alpha (Homo sapiens) (UniProt P10276); assay: NVS_NR_hRAR_Antagonist: NovaScreen (NVS) Nuclear Receptor Binding Assay for human Retinoic Acid Alpha Receptor Antagonism (RAR) (AID 2283358)
In short: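 Chemicals were first tested in duplicate at 25 uM, then actives in concentration series, in a cell-free TR-FRET antagonist binding format. Measurements were taken 2 hours after dosing and loss of signal was evaluated against DMSO controls.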

Sequence of Retinoic acid receptor alpha (Homo sapiens) (P10276 whole entry, looked up): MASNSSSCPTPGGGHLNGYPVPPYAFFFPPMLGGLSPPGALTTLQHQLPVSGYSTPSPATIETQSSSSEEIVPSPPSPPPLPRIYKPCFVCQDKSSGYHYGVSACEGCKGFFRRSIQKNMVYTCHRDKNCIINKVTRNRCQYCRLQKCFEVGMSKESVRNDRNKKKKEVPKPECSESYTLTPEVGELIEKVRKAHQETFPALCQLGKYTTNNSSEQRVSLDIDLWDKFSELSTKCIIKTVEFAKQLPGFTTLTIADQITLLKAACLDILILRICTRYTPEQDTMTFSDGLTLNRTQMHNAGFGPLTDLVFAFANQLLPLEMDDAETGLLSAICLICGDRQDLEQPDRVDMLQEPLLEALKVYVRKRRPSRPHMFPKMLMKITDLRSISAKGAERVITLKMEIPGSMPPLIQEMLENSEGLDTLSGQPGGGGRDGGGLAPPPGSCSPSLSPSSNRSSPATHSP

Row | SMILES | AC50 | outcome
14 | CCCCCCCCCCCCCC[N+](C)(C)C | 28.3 µM (active) | 
15 | CC1=C(/C=C/C(C)=C/C=C/C(C)=C/C(=O)O)C(C)(C)CCC1 |  | inactive
16 | CC(C)CCCCCCOC(=O)CCCCC(=O)OCCCCCCC(C)C |  | inactive

biological target: human Peroxisome Proliferator-activated Receptor alpha (PPARa), PPARA (gene 5465) (UniProt Q07869); assay: NVS_NR_hPPARa: NovaScreen (NVS) Nuclear Receptor Binding Assay for human Peroxisome Proliferator-activated Receptor alpha (PPARa) (AID 2283359);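 further: activity means loss of TR-FRET signal versus DMSO baseline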
In short: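 One-hour incubation, cell-free extracted protein, TR-FRET binding readout; signal loss vs DMSO scored. Screen: 25 uM duplicates, confirmatory dose series for actives.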

Sequence of human Peroxisome Proliferator-activated Receptor alpha (PPARa), PPARA (gene 5465) (Q07869 whole entry, looked up): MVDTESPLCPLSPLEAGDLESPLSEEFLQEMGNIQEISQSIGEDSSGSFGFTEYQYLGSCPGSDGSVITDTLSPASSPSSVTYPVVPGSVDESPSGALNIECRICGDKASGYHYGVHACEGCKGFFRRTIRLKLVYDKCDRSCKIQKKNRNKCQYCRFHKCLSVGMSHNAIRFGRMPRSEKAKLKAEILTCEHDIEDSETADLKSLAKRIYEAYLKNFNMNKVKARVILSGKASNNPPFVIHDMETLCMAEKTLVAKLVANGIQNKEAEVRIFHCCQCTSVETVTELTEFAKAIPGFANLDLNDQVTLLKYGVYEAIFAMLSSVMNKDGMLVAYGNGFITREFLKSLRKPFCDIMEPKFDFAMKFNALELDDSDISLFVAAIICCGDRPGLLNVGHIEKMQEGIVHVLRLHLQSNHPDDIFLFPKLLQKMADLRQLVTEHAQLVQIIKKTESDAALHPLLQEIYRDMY

Row | SMILES | outcome
17 | CCOC(=O)CC(O)(CC(=O)OCC)C(=O)OCC | inactive
18 | Cc1cc(C)c(O)c(C)c1 | inactive
19 | CC1=C(/C=C/C(C)=C/C=C/C(C)=C/C(=O)O)C(C)(C)CCC1 | inactive

biological target: PGR (gene 5241) (UniProt P06401); assay: NVS_NR_hPR: NovaScreen (NVS) Nuclear Receptor Binding Assay for human Progestron Receptor (PR) (AID 2283360);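 further: active means loss of bound radioligand signal versus DMSO baseline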
In short: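 Competitive displacement of a labelled radioligand from T47D-derived receptor protein is measured in a cell-free format. Initial testing uses 25 uM in duplicate, with positive and negative controls on every plate.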

Row | SMILES | outcome | AC50
20 | C=C(C)C(=O)OCCC(F)(F)C(F)(F)C(F)(F)C(F)(F)C(F)(F)C(F)(F)F | inactive | 
21 | COC(=O)CCCCC(=O)OC | inactive | 
22 | CCCCCCCCCCCCCC[N+](C)(C)C |  | 39.3 µM (active)
23 | Cc1cc(CCN2CCN(c3nsc4ccccc34)CC2)cc2c1NC(=O)CC2(C)C |  | 36 µM (active)
24 | CCCOc1sc(C(=O)N2CCC(c3cc(CN)ccc3F)CC2)c(C)c1Br | inactive | 
25 | NC(=O)N(O)[C@@H]1C=C[C@H](Oc2cccc(Oc3ccc(F)cc3)c2)C1 | inactive | 

biological target: Retinoic acid receptor alpha (Homo sapiens) (UniProt P10276); assay: NVS_NR_hRARa_Agonist: NovaScreen (NVS) Nuclear Receptor Binding Assay for human Retinoic Acid Alpha Receptor Agonism (RAR) (AID 2283361)
In short: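 Compounds screened at 25 uM, duplicate, then in concentration series if active. Detection: TR-FRET gain of signal versus DMSO after 2 h with cell-free extracted RARα.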

Row | SMILES | AC50 | outcome
26 | CCN(CC)CCNc1ccc(CNC=O)c2sc3ccc(OC)cc3c(=O)c12 | 8.9 µM (active) | 
27 | CCCCC(CC)COC(=O)CCCCC(=O)OCC(CC)CCCC (centres undefined) |  | inactive
28 | O=c1c(-c2ccc(O)cc2)coc2cc(O)ccc12 | 1.06 µM (active) and 6.6 µM (active) | inactive
29 | CC(C)CCCCCCOC(=O)CCCCC(=O)OCCCCCCC(C)C |  | inactive

biological target: human Thyroid Receptor Alpha (TRa), THRA (gene 7067) (UniProt P10827); assay: NVS_NR_hTRa_Antagonist: NovaScreen (NVS) Nuclear Receptor Binding Assay for human Thyroid Receptor Alpha Antagonism (TRa) (AID 2283362);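 further: activity is loss of signal relative to DMSO baseline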
In short: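 Cell-free binding assay on extracted receptor protein, read 1 h after chemical dosing by AlphaLISA chemiluminescence; loss of signal relative to DMSO baseline marks antagonism. Primary screen ran in duplicate at 25 uM, with concentration series for actives.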

Sequence of human Thyroid Receptor Alpha (TRa), THRA (gene 7067) (P10827 whole entry, looked up): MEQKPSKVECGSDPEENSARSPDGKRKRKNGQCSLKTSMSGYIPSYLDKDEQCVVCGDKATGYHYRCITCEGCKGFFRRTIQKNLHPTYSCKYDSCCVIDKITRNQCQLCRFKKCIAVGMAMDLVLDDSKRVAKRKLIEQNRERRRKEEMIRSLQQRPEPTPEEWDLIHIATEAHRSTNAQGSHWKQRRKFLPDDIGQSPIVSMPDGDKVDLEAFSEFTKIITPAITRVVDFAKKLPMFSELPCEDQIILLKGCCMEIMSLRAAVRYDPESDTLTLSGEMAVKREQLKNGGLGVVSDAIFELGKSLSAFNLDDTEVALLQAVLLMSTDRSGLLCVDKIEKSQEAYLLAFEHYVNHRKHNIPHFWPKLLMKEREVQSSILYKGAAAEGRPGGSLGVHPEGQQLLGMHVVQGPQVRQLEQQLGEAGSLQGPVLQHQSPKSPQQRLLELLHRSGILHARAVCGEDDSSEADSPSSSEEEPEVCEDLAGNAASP

Row | SMILES | outcome | AC50
30 | c1ccc2cc3c(ccc4ccccc43)cc2c1 | inactive | 
31 | CCN(CC)CCNc1ccc(CNC=O)c2sc3ccc(OC)cc3c(=O)c12 |  | 15.1 µM (active)
32 | CC(=O)NC1(c2cccc(F)c2)CCN(CC[C@@]2(c3ccc(Cl)c(Cl)c3)CN(c3ccccc3)C(=O)CO2)CC1 |  | 20.8 µM (active)

biological target: Glucocorticoid receptor (Homo sapiens) (UniProt P04150); assay: NVS_NR_hGR: NovaScreen (NVS) Nuclear Receptor Binding Assay for human Glucocorticoid Receptor (GR) (AID 2283363);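 on AC50: activity is loss of specific radioligand binding signal relative to DMSO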
In short: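 Single-readout cell-free binding: radioligand plus extracted receptor, 16-hour dosing, filter radiodetection; 25 uM duplicate primary, concentration series secondary.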

Sequence of Glucocorticoid receptor (Homo sapiens) (P04150 whole entry, looked up): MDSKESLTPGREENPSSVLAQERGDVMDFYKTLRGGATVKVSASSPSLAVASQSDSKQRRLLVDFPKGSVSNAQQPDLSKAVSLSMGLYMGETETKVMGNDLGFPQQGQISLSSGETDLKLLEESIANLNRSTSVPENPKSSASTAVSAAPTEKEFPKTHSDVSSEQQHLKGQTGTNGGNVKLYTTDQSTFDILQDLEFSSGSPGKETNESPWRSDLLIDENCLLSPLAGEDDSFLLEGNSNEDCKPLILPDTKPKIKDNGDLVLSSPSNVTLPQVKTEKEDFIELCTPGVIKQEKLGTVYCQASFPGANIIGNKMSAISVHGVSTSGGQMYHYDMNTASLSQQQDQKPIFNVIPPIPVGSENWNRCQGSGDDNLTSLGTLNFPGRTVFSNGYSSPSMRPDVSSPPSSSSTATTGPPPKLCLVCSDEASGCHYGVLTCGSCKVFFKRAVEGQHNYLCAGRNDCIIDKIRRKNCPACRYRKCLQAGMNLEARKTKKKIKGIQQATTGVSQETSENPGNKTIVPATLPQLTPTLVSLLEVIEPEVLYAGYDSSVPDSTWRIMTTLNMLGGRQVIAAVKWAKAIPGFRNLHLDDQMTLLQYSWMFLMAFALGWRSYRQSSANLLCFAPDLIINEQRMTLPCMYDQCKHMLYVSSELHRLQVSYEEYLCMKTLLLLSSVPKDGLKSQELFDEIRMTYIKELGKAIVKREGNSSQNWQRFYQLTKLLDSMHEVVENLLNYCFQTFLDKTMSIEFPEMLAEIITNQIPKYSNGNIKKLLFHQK

Row | SMILES | AC50 | outcome
33 | O=C1OC2(c3ccccc31)c1cc(Br)c(O)c(Br)c1Oc1c2cc(Br)c(O)c1Br | 20.9 µM (active) | 
34 | CC(O)CO (centres undefined) |  | inactive
35 | CCCCCCCCCCCCCC[N+](C)(C)C | 6.85 µM (active) and 29.1 µM (active) | 
36 | O=C(O)c1ccccc1C(c1ccc(O)cc1)c1ccc(O)cc1 | 10.2 µM (active) | 
37 | CCN(CC)CCNc1ccc(CNC=O)c2sc3ccc(OC)cc3c(=O)c12 |  | inactive
38 | CCCOc1sc(C(=O)N2CCC(c3cc(CN)ccc3F)CC2)c(C)c1Br | 15 µM (active) | 
39 | CC(=O)NC1(c2cccc(F)c2)CCN(CC[C@@]2(c3ccc(Cl)c(Cl)c3)CN(c3ccccc3)C(=O)CO2)CC1 |  | inactive
40 | CC(C)CCCCCCOC(=O)CCCCC(=O)OCCCCCCC(C)C |  | inactive

biological target: Nuclear receptor subfamily 1 group I member 2 (Homo sapiens) (UniProt O75469); assay: NVS_NR_hPXR: NovaScreen (NVS) Nuclear Receptor Binding Assay for human Pregnane X Receptor (PXR) (AID 2283365);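 further: a drop in FRET signal versus DMSO baseline means the compound binds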
In short: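 Cell-free binding assay with extracted human PXR protein, read by TR-FRET 2 h after dosing; loss of signal relative to DMSO baseline indicates binding. Primary screen at 25 uM in duplicate, actives retested in concentration series.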

Sequence of Nuclear receptor subfamily 1 group I member 2 (Homo sapiens) (O75469 whole entry, looked up): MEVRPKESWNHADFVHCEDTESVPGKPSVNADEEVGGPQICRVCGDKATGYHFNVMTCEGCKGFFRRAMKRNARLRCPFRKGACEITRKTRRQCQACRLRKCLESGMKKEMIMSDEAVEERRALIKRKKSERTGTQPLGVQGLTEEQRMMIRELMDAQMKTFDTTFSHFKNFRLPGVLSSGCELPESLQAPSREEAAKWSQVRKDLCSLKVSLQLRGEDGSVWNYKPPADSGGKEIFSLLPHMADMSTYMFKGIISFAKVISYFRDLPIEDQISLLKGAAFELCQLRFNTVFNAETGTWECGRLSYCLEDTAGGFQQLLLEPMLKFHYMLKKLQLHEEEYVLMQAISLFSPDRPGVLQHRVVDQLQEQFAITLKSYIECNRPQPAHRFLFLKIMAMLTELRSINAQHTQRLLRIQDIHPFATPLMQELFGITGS

Row | SMILES | AC50 | outcome
41 | ClC1=C(Cl)C(Cl)(Cl)C(Cl)=C1Cl | 40.8 µM (active) | 
42 | O=C(O)c1ccccc1C(c1ccc(O)cc1)c1ccc(O)cc1 |  | inactive
43 | c1ccc2cc3c(ccc4ccccc43)cc2c1 |  | inactive
44 | COCC(C)OCC(C)O (centres undefined) |  | inactive

biological target: rat Androgen Receptor (AR), Ar (gene 24208) (UniProt P15207); assay: NVS_NR_rAR: NovaScreen (NVS) Nuclear Receptor Binding Assay for rat Androgen Receptor (AR) (AID 2283366)
In short: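 Actives from a duplicate single-concentration (25 uM) primary run went on to concentration series. Displacement of radioligand was counted by filtration and scintillation, 18 h post-dose, using prostate extracts from testosterone-pretreated rats, with DMSO as baseline.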

Sequence of rat Androgen Receptor (AR), Ar (gene 24208) (P15207 whole entry, looked up): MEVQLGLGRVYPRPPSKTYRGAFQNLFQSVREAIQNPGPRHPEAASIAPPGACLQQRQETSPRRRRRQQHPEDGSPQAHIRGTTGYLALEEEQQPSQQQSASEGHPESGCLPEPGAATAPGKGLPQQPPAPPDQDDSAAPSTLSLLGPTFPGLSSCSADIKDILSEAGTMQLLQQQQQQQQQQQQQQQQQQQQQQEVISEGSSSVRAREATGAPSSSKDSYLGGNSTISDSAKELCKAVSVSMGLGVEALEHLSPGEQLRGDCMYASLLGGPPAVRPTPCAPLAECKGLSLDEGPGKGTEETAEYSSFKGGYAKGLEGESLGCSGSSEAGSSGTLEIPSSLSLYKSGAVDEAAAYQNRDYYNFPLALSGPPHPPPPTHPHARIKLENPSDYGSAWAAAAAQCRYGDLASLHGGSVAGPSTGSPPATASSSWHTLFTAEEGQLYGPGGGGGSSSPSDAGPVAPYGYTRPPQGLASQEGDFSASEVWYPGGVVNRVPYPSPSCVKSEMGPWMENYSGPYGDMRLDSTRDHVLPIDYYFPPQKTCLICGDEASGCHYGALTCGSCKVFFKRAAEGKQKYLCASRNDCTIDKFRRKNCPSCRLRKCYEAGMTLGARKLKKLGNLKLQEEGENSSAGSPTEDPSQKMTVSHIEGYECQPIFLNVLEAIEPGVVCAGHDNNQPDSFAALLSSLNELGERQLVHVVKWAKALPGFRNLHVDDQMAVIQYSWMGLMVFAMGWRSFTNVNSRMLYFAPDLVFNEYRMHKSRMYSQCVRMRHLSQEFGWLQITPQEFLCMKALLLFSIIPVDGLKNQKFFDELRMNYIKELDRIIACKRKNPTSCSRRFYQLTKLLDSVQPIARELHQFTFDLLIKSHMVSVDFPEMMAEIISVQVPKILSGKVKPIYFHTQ

Row | SMILES | outcome | AC50
45 | O=C(O)c1ccccc1C(c1ccc(O)cc1)c1ccc(O)cc1 | inactive | 
46 | CCCOc1sc(C(=O)N2CCC(c3cc(CN)ccc3F)CC2)c(C)c1Br |  | 13.6 µM (active)
47 | O=c1c(-c2ccc(O)cc2)coc2cc(O)ccc12 | inactive | 

biological target: guinea pig Sigma Receptor, Non-selective Binding, SIGMAR1 (gene 100135589) (UniProt Q60492); assay: NVS_OR_gSIGMA_NonSelective: NovaScreen (NVS) Nuclear Receptor Binding Assay for guinea pig Sigma Receptor, Non-selective Binding (AID 2283367)
In short: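 Test chemicals were screened in duplicate at 25 uM, then in concentration series if active, against radioligand binding to guinea pig brain membranes; filtration and scintillation counting at 1 h measured remaining bound ligand.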

Sequence of guinea pig Sigma Receptor, Non-selective Binding, SIGMAR1 (gene 100135589) (Q60492 whole entry, looked up): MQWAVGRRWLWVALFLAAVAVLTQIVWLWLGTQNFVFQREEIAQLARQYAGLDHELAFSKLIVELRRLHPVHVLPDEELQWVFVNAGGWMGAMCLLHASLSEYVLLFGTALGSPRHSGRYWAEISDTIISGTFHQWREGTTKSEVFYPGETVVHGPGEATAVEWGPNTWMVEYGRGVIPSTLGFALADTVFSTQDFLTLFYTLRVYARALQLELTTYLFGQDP

Row | SMILES | AC50 | outcome
48 | CCCCCCCCCCCCCC[N+](C)(C)C | 0.558 µM (active) | 
49 | CCN(CC)CCNc1ccc(CNC=O)c2sc3ccc(OC)cc3c(=O)c12 | 12.2 µM (active) | 
50 | c1ccc2c(c1)ccc1ccccc12 |  | inactive
51 | CCCOc1sc(C(=O)N2CCC(c3cc(CN)ccc3F)CC2)c(C)c1Br | 1.27 µM (active) | 
52 | Cc1cc(C)c(O)c(C)c1 |  | inactive
53 | NC(=O)N(O)[C@@H]1C=C[C@H](Oc2cccc(Oc3ccc(F)cc3)c2)C1 | 7.64 µM (active) | 
54 | CCC(C)(C)C1CCC(O)CC1 (centres undefined) |  | inactive

tested on: guinea pig Dopamine Transporter (DAT), gene 100714898; assay: NVS_TR_gDAT: NovaScreen (NVS) Transporter Assay for guinea pig Dopamine Transporter (DAT) (AID 2283369);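 further: active compounds lower bound radioligand signal relative to DMSO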
In short: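 Guinea pig striatal membranes; radioligand displacement measured by filter-based scintillation counting 2 h after dosing. Initial duplicate screen at 25 uM, then concentration-response up to 50 uM for hits; loss of signal versus DMSO baseline.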

Row | SMILES | AC50
55 | CCN(CC)CCNc1ccc(CNC=O)c2sc3ccc(OC)cc3c(=O)c12 | 14.9 µM (active)
56 | CCCOc1sc(C(=O)N2CCC(c3cc(CN)ccc3F)CC2)c(C)c1Br | 14.4 µM (active)
57 | CC(=O)NC1(c2cccc(F)c2)CCN(CC[C@@]2(c3ccc(Cl)c(Cl)c3)CN(c3ccccc3)C(=O)CO2)CC1 | 25.1 µM (active)
58 | NC(=O)N(O)[C@@H]1C=C[C@H](Oc2cccc(Oc3ccc(F)cc3)c2)C1 | 7.24 µM (active)
